Experimental findings from PubChem BioAssay are described below.

Active and inactive are the calls of the source. Unless noted, the rule behind the calls is not given here.

Test [1] in a line: compounds binding Alexa647 anti-His antibody – biochemical, small-molecule microarray, 635 nm fluorescence, artefact control for SMM control protein annotation, primary screen (AID 1128).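 Note: score merges feature fluorescence with signal-to-noise for each printed compound spot.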 The conditions noted are these: higher = more signal.
Test [2] concerns Human papillomavirus type 1a E7 protein (residues 1-88). The test is described as follows: HPV1a E7 small-molecule binders, primary screen, biochemical, small-molecule microarray, residues 1-88, 635 nm (AID 1129). The conditions noted are these: small-molecule microarray binding, fluorescence 635 nm; higher = more signal.
Test [3] has as its target Focal adhesion kinase 1 (Homo sapiens) (UniProt Q05397). The test is described as follows: PTK2 protein binding on printed compound slides – biochemical, small-molecule microarray, 635/667 nm fluorescence, BSA, DTT, primary screen (AID 1130).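 Note: composite of spot emission at 667 nm and signal to noise over triplicate slides.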 The conditions noted are these: 635 nm fluorescence, higher = more signal.
The subject of test [4] is Fibrinogen (Alexa647-labelled). The test is described as follows: Alexa647-fibrinogen binding to printed small molecules – biochemical, small-molecule microarray, 635/667 nm fluorescence, artefact control for SMM control-protein annotation, profiling panel (AID 1131).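 Note: z-score merges 667 nm fluorescence with per-spot signal-to-noise over triplicate slides.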 The note with it: fibrinogen-A647 binding fluorescence, higher = more signal.
For test [5], the target named is Follistatin (Homo sapiens) (UniProt P19883). The test is described as follows: FST protein binding to printed compounds – biochemical, small-molecule microarray, 635/667 nm fluorescence, primary screen (AID 1132). The note with it: 635 nm fluorescence, higher = more signal.
Follistatin (Homo sapiens), sequence (P19883 whole entry, looked up): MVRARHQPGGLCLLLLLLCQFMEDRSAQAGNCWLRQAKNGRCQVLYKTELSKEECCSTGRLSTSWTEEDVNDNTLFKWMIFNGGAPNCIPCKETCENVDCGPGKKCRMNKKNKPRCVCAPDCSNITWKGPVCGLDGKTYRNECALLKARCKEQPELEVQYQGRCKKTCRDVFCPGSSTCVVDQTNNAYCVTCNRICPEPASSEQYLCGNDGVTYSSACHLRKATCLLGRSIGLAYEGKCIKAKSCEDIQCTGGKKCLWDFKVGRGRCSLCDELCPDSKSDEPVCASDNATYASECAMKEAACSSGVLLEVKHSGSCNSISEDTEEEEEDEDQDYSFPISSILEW
For test [6], the target named is Fibroblast growth factor 2 (Homo sapiens) (UniProt P09038). Kind of test: basic fibroblast growth factor binding to printed compounds – biochemical, small-molecule microarray, 635/667 nm fluorescence, primary screen (AID 1133). The conditions noted are these: FGF2, fluorescence 635/667, higher = more signal.
Fibroblast growth factor 2 (Homo sapiens), sequence (P09038 whole entry, looked up): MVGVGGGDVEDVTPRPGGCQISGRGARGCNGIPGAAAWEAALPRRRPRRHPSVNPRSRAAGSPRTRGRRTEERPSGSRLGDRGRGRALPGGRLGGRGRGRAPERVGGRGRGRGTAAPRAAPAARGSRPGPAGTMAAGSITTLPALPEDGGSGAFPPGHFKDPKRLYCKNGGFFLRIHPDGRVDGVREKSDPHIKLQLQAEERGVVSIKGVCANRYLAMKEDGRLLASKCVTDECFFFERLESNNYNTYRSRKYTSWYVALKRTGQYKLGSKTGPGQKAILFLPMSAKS
A short description of test [7]: JC-1 mitochondrial potential readout, lung cancer cells – cell-based, A549, JC-1 fluorescence, basal, 24 h, 100 nL, profiling panel (AID 1138).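 Note: A549 lung adenocarcinoma cells under basal conditions with no added stimulus; test concentration not given here.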 The note with it: higher = more signal.
In another test the test system is Lefty1. Kind of test: Lefty1 protein binding to printed compounds – biochemical, small-molecule microarray, 635/667 nm fluorescence, primary screen (AID 1139). The note with it: fluorescence 635/667, higher = more signal.
Test [8] relates to wheat germ agglutinin (Triticum aestivum), Alexa647-labelled. Kind of test: Alexa647-WGA lectin binding to printed small molecules – biochemical, small-molecule microarray, 635/667 nm fluorescence, artefact control for SMM control-protein annotation, profiling panel (AID 1140).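 Note: score merges 667 nm feature emission with signal to noise over triplicate slides.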 The note with it: WGA-A647 binding, 635 nm fluorescence, higher = more signal.
For test [9], the target named is Luciferin 4-monooxygenase (Photinus pyralis) (UniProt P08659). The test is described as follows: inhibition of purified Photinus pyralis luciferase – biochemical, luminescence, purified enzyme, 2006 set, primary screen (AID 1141).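 Note: cell-free assay with purified firefly luciferase at 100 ng per well in PBS; test concentration not given here.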 The conditions noted are these: purified firefly luciferase, SteadyGlo luminescence, 30 min; higher = more signal, called active from +8 up or from −8 down.
Luciferin 4-monooxygenase (Photinus pyralis), sequence (P08659 whole entry, looked up): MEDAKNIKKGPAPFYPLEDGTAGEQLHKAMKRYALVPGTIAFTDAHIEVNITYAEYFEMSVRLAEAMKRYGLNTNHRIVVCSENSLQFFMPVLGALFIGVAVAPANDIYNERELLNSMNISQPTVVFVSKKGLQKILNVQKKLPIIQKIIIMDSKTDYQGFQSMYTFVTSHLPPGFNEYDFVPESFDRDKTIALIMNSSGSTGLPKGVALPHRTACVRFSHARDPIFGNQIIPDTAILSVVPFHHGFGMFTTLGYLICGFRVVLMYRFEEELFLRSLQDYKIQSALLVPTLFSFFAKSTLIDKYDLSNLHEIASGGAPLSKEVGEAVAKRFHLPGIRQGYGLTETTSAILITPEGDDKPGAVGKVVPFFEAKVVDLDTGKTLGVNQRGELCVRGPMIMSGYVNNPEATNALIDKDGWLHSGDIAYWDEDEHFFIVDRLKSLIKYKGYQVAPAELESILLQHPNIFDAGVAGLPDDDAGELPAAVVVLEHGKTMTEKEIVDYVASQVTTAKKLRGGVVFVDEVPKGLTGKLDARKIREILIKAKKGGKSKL

The subject of test [10] is Wnt5a (protein binding on small-molecule microarray). Kind of test: small molecules binding Wnt5a protein – biophysical, small-molecule microarray, 635/667 nm fluorescence, primary screen (AID 1142).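 Note: fluorescence read at 667 nm with signal to noise per printed feature.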 The note with it: 635 nm fluorescence, higher = more signal.
Test [11] is described as follows: ATP-based viability of Huh7 replicon cells – cell-based, CellTiter-Glo luminescence, basal, 48 h, cytotoxicity control for HCV replication inhibitor project, primary screen (AID 1143).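 Note: Huh7 hepatoma cells carrying a hepatitis C replication reporter with no stimulus; test concentration not given here.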 The conditions noted are these: higher = more signal, called active from +8 up or from −8 down. (Replicon systems follow genome replication, usually without infectious particles.)
A short description of test [12]: Pseudomonas biofilm growth suppression – PAO1 strain, BacTiter-Glo luminescence, LB-PBS, primary screen (AID 1144). The conditions noted are these: P. aeruginosa PAO1 biofilm, 12 h, higher = more signal.
Test [13] is described as follows: basal CRE-LacZ reporter activity in PC12 – cell-based, unstimulated, primary screen (AID 1145). The note with it: no forskolin, luminescence, 4.5 h, higher = more signal, called active from +8 up or from −8 down.
Test [14] can be described thus: forskolin-driven CRE-LacZ activity in PC12 – cell-based, CRE-LacZ reporter, forskolin-stimulated, primary screen (AID 1146).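 Note: PC12 cells with 6xCRE LacZ reporter stimulated by forskolin 10 µM; beta-galactosidase reporter signal reflecting CREB driven transcription.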 The conditions noted are these: luminescence, 4.5 h, higher = more signal, called active from +8 up or from −8 down.
In test [15] the target is Streptavidin (Streptomyces avidinii) (UniProt P22629). The test is described as follows: compounds binding control protein streptavidin – biophysical, small-molecule microarray, 635/667 nm fluorescence, artefact control for SMM compound annotation, primary screen (AID 1147).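 Note: signal reflects streptavidin binding to arrayed compounds as a control protein.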 The note with it: higher = more signal.
Streptavidin (Streptomyces avidinii), sequence (P22629 whole entry, looked up): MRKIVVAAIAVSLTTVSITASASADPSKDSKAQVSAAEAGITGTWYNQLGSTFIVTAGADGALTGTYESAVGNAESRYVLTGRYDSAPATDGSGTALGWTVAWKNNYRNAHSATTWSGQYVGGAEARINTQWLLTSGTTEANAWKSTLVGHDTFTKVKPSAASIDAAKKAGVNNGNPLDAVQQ
Test [16] is described as follows: probe aInhba binding on compound microarray – biochemical, small-molecule microarray, 635/667 nm fluorescence, primary screen (AID 1148).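 Note: score merges 667nm spot fluorescence with signal-to-noise for antibody binding to printed compounds.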 The conditions noted are these: higher = more signal.
Test [17] concerns the target Torsin-1A (Homo sapiens) (UniProt O14656). Kind of test: TOR1A wild-type binding on microarray – cell lysate, small-molecule microarray, lysate, 635/667 nm, primary screen (AID 1149). The note with it: COS7 hTOR1A-WT lysate, 635 nm fluorescence, higher = more signal.
The target is the same in test [18]. The test is described as follows: torsin A mutant lysate binding on microarrays – cell lysate, small-molecule microarray, COS7 lysate, 635/667 nm fluorescence, primary screen (AID 1150).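 Note: score pools 667 nm emission and signal to noise measuring lysate protein binding.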 The note with it: COS7 hTOR1A mutant lysate, 635 nm fluorescence, higher = more signal.
Test [19] relates to Sonic hedgehog protein (Shh). Kind of test: Sonic hedgehog microarray binding compounds – biochemical, small-molecule microarray, 635/667 nm fluorescence, primary screen (AID 1151).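 Note: Shh protein binding to compounds spotted on small-molecule microarray slides; score combines spot fluorescence intensity with signal-to-noise across triplicate slides.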 The conditions noted are these: 635 nm fluorescence, higher = more signal.

Focal adhesion kinase 1 (Homo sapiens), sequence (Q05397 whole entry, looked up): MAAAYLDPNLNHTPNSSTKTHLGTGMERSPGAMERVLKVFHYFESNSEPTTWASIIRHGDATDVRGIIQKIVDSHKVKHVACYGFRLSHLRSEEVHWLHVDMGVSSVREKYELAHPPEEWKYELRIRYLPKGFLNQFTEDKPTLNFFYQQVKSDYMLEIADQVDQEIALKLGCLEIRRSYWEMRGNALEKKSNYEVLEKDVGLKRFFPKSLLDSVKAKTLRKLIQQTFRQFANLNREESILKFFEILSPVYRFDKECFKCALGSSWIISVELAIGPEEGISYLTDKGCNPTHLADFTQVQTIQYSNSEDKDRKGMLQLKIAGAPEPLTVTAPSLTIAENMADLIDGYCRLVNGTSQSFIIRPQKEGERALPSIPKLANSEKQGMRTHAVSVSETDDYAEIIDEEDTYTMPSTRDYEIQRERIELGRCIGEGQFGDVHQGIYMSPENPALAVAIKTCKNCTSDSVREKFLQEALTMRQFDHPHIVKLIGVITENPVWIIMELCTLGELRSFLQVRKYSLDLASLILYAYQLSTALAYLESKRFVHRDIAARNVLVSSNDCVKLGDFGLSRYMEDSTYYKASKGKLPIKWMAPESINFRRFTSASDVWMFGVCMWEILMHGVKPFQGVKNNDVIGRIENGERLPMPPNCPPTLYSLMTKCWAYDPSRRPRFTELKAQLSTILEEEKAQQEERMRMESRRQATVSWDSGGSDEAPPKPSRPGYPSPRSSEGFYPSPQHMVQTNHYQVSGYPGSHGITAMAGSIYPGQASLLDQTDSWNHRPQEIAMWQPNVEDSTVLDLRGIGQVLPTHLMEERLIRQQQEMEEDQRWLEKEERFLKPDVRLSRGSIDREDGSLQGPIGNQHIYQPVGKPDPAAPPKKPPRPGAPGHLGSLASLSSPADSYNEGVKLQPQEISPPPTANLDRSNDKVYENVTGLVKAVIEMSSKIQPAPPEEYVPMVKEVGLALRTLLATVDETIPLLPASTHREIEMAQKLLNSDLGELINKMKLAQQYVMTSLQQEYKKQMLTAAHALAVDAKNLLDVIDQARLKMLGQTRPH
Torsin-1A (Homo sapiens), sequence (O14656 whole entry, looked up): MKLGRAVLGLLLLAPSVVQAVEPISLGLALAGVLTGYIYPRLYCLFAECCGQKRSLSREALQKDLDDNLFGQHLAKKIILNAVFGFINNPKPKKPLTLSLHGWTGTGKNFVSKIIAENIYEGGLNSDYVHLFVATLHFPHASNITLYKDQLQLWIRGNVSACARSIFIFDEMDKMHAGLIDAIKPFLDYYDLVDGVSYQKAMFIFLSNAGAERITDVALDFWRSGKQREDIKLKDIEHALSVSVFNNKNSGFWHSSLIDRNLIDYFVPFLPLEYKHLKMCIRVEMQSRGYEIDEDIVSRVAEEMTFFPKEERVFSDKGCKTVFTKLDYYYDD

With `CC(CCN1CCCc2nc(C)c(C)cc21)=NO[C@@H](C)c1cc(-c2c(C)cc(C)cc2C)no1`, the composite z-score is 1.4 in test [1]; 0.314 in [2]; 0.514 in test [3]; 0.745 in [4]; 0.427 in test [5]; 0.388 in test [6]. Further, the composite z-score in the test on Lefty1 came out at 0.643; in test [8] it was 0.605; in [10], 0.0353; in [15], 0.327; in test [16], 0.111; in the test with Torsin-1A (Homo sapiens) [17], 0.464. Also, the composite z-score was -0.184 with Torsin-1A (Homo sapiens) [18] and 0.54 in test [19]. For the same compound, the z-score in test [7] is 1.91; in [9], 0.0678 (inactive); in [11], -0.636 (inactive); in test [12], -0.501 (inactive); in test [13] it was -0.0591 (inactive); in test [14] it was -0.559 (inactive).

As to `COCCNC(=O)OCC1CCCC2(CC(OC(=O)NCc3ccc4c(c3)OCO4)CC(CCC(=O)N[C@@H](C)C(=O)OC)O2)O1` (stereo not given in full), the composite z-score in test [1] was 0.721; in test [2], 0.885; in [3] it was 0.136; in [4], 0.592; in test [5], 0.752; in test [6] it was 1.13. Further, the composite z-score in the test on Lefty1 is 1.3; in test [8], 0.139; in test [10] it was -0.0558; in test [15], 0.303; in test [16] it was -0.205; with Torsin-1A (Homo sapiens) [17], 0.308. The composite z-score turned out to be 0.551 with Torsin-1A (Homo sapiens) [18] and 1.5 in test [19]. The z-score was -0.397 in [7]; 0.89 (inactive) in test [9]; -0.773 (inactive) in test [11]; -0.0785 (inactive) in [12]; -0.0755 (inactive) in test [13]; 0.468 (inactive) in test [14].

`CC(C)=CCCC(C)=CCON=C1C[C@@H](O)[C@@H](O)[C@@H]2[C@@H]3C(=O)N(C4CCCCC4)C(=O)[C@@H]3CC[C@@H]12`: the composite z-score in test [1] was -0.216; in [2], 0.0286; in test [3], 0.0165; in [4], -0.229; in [5], 0.831; in [6], 0.417. The composite z-score in the test on Lefty1 was 0.791; in [8] it was -0.0783; in test [10], 0.24; in [15], -0.0037; in [16], -0.0719; with Torsin-1A (Homo sapiens) [17], 0.184. Moreover, the composite z-score stood at 0.288 with Torsin-1A (Homo sapiens) [18] and 1.08 in test [19]. Moreover, the z-score in test [7] was -0.64; in test [9], 0.335 (inactive); in [11], -0.592 (inactive); in [12], 0.233 (inactive); in test [13], 0.517 (inactive); in [14] it was 0.13 (inactive).

For `CC(CCN1CCCCc2nc(C)c(C)cc21)=NO[C@H](C)c1cn([C@H](CO)Cc2ccccc2)nn1`, the composite z-score in test [1] is 0.566; in test [2], -0.556; in test [3] it was -0.0044; in test [4] it was 0.339; in [5], 0.965; in [6], 1.01. Further, the composite z-score in the test on Lefty1 was 1.08; in [8], -0.154; in test [10] it was 0.101; in [15], 0.0378; in test [16], -0.256; with Torsin-1A (Homo sapiens) [17] it was 2.04. The composite z-score with Torsin-1A (Homo sapiens) [18] is 0.164; in test [19], 1.32. In addition, the z-score in test [7] is 0.0726; in [9], -1.09 (inactive); in [11] it was -1.11 (inactive); in test [12], 0.0152 (inactive); in [13] it was 2.24 (inactive); in test [14], 0.743 (inactive).

`CCOC(=O)[C@H](Cc1ccccc1)NC(=O)CCC1CC(OC(=O)NCCc2ccc(F)cc2)CC2(CCCC(COC(=O)NCCc3ccccc3OC)O2)O1` (stereo not given in full): the composite z-score was 0.949 in [1]; 1.15 in test [2]; 0.165 in test [3]; 0.916 in test [4]; 0.818 in [5]; 0.888 in test [6]. Further, the composite z-score in the test with Lefty1 was 1.11; in [8], 0.441; in test [10], 0.359; in test [15] it was 0.536; in test [16], -0.0897; in the test with Torsin-1A (Homo sapiens) [17], 0.196. Also, the composite z-score in the test with Torsin-1A (Homo sapiens) [18] came out at 0.721; in test [19], 1.54. The z-score was -0.366 in [7]; 0.451 (inactive) in test [9]; -0.131 (inactive) in test [11]; 0.248 (inactive) in [12]; 0.198 (inactive) in test [13]; -0.099 (inactive) in [14].
